According to publication PMC7862700, “An all-to-all approach to the identification of sequence-specific readers for epigenetic DNA modifications on cytosine”:

Key:
Assay in all cases: DAPPL (digital affinity profiling via proximity ligation, sequencing); 10 mM Tris-HCl pH 7.5, 50 mM NaCl, 1 mM DTT, 4% glycerol, room temperature, 30 min; GST-TFs on glutathione beads, 16-mer random dsDNA library, 0.1% formaldehyde crosslink after washing; high values mean tight binding
[1] = biological target: T1, FLI1 (Homo sapiens, UniProt Q01543 1-452); conditions: protein: recombinant; tags: N-terminal GST; dsDNA, one strand shown
T1 sequence: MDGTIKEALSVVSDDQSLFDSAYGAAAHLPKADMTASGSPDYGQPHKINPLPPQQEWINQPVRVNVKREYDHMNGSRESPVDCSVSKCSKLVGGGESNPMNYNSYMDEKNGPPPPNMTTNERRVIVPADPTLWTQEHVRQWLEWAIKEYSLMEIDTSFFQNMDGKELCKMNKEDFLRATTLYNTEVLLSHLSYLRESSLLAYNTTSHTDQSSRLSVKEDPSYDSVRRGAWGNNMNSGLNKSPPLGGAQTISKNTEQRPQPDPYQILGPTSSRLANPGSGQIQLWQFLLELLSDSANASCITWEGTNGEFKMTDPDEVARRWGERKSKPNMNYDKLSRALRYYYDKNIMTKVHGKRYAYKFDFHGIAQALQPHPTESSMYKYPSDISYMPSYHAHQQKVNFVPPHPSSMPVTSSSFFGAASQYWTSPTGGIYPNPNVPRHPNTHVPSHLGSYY
Summary of the method: (§1)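 Beads coated with glutathione captured GST-fused human transcription factors that had been expressed in yeast, and the factors were then given DNA barcodes and pooled with a tag-only sample. The pools were incubated with 200 nmole of a random double-stranded 16-mer DNA library in Tris/NaCl/DTT/glycerol buffer for 30 min at room temperature, washed, crosslinked with 0.1% formaldehyde and proximity-ligated with BsaI/T4 ligase at 37 °C for 1 h. PCR amplification and Illumina NextSeq500 sequencing came last. Binding signal is each hexamer's read frequency for a factor divided by its frequency for the tag-only sample.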

[2] = biological target: T2, ELK1 (Homo sapiens, UniProt P19419 1-428); conditions: protein: recombinant; tags: N-terminal GST; dsDNA, one strand shown
T2 sequence: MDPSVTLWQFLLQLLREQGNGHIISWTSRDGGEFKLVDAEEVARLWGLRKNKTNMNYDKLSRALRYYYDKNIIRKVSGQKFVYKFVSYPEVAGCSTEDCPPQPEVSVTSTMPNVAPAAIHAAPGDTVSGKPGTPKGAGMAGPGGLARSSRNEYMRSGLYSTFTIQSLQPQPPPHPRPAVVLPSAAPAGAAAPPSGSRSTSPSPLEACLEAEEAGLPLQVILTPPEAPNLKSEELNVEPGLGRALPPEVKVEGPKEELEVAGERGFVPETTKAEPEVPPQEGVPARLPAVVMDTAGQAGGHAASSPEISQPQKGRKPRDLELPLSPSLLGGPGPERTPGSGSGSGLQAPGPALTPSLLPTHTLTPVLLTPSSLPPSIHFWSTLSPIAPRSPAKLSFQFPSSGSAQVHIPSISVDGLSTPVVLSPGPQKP
Summary of the method: as §1

[3] = biological target: T3, GABPA (Homo sapiens, UniProt Q06546 1-454); conditions: protein: recombinant; tags: N-terminal GST; dsDNA, one strand shown
T3 sequence: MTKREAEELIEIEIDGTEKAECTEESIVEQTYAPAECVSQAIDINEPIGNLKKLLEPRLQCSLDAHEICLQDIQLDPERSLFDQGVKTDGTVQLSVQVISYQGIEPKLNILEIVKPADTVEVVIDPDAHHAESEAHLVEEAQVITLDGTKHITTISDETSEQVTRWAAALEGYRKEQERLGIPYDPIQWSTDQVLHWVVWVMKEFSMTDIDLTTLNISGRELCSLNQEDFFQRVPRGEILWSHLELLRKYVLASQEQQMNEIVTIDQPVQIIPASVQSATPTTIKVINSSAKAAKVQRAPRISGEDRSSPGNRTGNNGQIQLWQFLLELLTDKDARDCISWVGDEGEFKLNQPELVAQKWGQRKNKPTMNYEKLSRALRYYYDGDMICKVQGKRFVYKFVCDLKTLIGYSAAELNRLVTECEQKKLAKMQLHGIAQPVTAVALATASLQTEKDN
Summary of the method: as §1

[4] = biological target: T4, ERG (Homo sapiens, UniProt P11308 1-479); conditions: protein: recombinant; tags: N-terminal GST; dsDNA, one strand shown
T4 sequence: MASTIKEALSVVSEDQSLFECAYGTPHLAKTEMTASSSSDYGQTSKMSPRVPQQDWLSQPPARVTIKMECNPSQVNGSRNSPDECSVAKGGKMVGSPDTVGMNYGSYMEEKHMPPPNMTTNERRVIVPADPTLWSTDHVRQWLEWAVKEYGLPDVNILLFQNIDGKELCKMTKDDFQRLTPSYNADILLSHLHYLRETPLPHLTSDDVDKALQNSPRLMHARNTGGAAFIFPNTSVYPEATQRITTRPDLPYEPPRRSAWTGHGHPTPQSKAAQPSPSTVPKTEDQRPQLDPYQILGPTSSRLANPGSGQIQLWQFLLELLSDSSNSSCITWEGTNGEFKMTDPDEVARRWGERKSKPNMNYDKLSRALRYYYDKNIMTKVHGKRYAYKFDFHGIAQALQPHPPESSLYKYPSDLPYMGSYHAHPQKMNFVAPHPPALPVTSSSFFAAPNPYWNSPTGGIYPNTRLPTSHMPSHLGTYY
Summary of the method: as §1

[5] = biological target: ELF1 (Homo sapiens, UniProt P32519 1-619); conditions: protein: recombinant; tags: N-terminal GST; dsDNA, one strand shown
ELF1, sequence (P32519 whole entry): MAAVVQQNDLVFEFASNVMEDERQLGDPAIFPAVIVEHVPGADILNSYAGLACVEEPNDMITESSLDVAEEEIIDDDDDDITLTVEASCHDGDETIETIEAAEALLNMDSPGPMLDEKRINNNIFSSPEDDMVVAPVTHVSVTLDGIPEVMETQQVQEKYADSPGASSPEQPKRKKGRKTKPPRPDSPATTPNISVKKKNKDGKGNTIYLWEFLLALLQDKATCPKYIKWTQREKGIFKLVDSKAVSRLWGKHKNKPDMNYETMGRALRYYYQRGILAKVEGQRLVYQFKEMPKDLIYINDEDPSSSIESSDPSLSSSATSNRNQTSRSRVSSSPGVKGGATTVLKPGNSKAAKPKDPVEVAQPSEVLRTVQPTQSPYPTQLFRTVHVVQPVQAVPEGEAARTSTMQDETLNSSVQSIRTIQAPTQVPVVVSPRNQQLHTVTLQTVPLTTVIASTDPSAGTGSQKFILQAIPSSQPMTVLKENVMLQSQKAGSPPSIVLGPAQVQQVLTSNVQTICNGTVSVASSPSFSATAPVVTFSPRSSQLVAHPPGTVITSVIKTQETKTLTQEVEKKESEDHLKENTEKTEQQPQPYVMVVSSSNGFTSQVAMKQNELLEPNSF
Summary of the method: as §1

[6] = biological target: T5, EHF (Homo sapiens, UniProt Q9NZC4 1-300); conditions: protein: recombinant; tags: N-terminal GST; dsDNA, one strand shown
T5 sequence: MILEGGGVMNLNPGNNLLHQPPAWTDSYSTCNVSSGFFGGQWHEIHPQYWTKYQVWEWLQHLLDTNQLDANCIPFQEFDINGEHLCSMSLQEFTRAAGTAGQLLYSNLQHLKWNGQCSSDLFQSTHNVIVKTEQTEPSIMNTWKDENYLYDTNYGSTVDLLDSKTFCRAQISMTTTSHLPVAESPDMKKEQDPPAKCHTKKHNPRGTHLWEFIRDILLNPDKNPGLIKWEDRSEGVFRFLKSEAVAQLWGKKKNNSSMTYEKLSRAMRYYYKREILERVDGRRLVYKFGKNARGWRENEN
Summary of the method: as §1

[7] = biological target: SPI1 (Homo sapiens, UniProt P17947 1-270); conditions: protein: recombinant; tags: N-terminal GST; dsDNA, one strand shown
Summary of the method: as §1

[8] = biological target: SPIB (Homo sapiens, UniProt Q01892 1-262); conditions: protein: recombinant; tags: N-terminal GST; dsDNA, one strand shown
SPIB, sequence (Q01892 whole entry): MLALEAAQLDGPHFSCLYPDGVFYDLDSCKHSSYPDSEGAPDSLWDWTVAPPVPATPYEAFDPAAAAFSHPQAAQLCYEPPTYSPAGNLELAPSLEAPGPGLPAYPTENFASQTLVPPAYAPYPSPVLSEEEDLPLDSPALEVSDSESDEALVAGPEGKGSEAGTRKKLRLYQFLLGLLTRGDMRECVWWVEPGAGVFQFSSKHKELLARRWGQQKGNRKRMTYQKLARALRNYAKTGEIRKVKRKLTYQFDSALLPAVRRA
Summary of the method: as §1

[9] = biological target: T6, ELK3 (Homo sapiens, UniProt P41970 1-407); conditions: protein: recombinant; tags: N-terminal GST; dsDNA, one strand shown
T6 sequence: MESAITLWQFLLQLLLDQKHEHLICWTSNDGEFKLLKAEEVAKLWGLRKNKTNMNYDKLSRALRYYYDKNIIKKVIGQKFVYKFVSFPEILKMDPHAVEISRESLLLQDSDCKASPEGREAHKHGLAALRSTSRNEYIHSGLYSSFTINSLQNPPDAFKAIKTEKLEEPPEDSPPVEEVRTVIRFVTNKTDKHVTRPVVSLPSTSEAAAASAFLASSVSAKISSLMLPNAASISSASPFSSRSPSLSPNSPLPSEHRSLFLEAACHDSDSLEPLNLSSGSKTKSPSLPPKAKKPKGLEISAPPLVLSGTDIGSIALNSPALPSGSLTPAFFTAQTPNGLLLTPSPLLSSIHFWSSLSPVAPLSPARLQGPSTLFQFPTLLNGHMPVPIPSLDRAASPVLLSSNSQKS
Summary of the method: as §1

[10] = biological target: T7, FEV (Homo sapiens, UniProt Q99581 1-238); conditions: protein: recombinant; tags: N-terminal GST; dsDNA, one strand shown
T7 sequence: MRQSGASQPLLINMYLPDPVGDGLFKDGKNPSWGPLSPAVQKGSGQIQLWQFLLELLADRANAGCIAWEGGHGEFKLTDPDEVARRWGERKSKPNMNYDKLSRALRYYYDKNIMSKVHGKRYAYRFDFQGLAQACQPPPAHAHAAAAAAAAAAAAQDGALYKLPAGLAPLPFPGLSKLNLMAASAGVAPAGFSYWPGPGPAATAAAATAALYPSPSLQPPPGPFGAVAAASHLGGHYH
Summary of the method: as §1

[11] = biological target: ETV5 (Homo sapiens, UniProt P41161 1-510); conditions: protein: recombinant; tags: N-terminal GST; dsDNA, one strand shown
ETV5, sequence (P41161 whole entry): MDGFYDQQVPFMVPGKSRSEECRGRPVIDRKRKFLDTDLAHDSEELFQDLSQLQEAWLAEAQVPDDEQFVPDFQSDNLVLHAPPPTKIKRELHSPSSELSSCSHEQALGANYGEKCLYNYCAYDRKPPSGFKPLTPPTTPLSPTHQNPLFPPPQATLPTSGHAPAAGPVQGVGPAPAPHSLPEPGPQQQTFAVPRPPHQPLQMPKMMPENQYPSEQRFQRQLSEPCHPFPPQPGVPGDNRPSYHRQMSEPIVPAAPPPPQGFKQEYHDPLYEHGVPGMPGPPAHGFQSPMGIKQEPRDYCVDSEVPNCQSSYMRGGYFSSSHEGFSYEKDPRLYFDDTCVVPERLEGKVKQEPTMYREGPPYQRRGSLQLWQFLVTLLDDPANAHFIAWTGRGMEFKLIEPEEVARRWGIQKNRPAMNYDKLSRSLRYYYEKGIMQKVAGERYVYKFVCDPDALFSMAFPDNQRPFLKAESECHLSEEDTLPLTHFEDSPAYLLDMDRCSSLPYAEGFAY
Summary of the method: as §1

[12] = biological target: HSF1 (Homo sapiens, UniProt Q00613 1-529); conditions: protein: recombinant; tags: N-terminal GST; chain copies: 3; dsDNA, one strand shown
HSF1, sequence (Q00613 whole entry): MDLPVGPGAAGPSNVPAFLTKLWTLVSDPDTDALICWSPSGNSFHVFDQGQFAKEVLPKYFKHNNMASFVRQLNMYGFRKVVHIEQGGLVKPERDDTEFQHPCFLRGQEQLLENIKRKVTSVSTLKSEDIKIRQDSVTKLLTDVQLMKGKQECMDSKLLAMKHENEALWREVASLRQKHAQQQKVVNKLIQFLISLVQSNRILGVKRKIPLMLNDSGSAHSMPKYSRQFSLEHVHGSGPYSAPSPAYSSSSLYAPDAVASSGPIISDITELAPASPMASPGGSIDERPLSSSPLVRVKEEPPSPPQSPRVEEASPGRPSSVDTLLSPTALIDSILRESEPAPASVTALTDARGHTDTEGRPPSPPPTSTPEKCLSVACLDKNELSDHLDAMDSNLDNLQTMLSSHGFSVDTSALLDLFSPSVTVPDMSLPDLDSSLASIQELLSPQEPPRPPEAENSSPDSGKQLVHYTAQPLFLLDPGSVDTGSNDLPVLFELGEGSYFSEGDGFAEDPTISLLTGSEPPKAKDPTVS
Summary of the method: as §1

[13] = biological target: T8, SPIC (Homo sapiens, UniProt Q8N5J4 1-248); conditions: protein: recombinant; tags: N-terminal GST; dsDNA, one strand shown
T8 sequence: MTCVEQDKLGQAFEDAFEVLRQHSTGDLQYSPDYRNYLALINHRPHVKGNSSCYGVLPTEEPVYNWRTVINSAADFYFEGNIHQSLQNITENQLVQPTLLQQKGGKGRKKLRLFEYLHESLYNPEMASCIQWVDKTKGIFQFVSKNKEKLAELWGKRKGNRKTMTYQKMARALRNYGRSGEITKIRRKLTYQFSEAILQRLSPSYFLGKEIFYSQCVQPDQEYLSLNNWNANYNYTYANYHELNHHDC
Summary of the method: as §1

[14] = biological target: ELF4 (Homo sapiens, UniProt Q99607 1-663); conditions: protein: recombinant; tags: N-terminal GST; dsDNA, one strand shown
ELF4, sequence (Q99607 whole entry): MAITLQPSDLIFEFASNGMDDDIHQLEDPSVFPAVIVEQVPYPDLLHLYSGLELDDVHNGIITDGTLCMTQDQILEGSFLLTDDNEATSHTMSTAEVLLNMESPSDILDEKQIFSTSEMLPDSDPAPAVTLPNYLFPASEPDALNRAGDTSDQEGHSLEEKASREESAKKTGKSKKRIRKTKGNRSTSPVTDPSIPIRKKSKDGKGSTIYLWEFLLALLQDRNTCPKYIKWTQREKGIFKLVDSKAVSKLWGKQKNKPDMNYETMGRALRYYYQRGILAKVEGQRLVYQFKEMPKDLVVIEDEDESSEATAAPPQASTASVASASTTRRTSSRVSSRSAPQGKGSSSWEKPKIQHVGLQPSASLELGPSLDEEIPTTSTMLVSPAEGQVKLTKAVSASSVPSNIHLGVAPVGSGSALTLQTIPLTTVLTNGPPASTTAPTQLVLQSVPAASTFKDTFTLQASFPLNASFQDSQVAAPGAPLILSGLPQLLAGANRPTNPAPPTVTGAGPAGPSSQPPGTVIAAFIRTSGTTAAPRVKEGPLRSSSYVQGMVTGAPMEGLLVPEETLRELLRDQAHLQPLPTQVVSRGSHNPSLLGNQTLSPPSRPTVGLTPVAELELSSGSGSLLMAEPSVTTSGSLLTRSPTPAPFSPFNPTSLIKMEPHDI
Summary of the method: as §1

[15] = biological target: T9, ELK4 (Homo sapiens, UniProt P28324-2 1-405); conditions: protein: recombinant; tags: N-terminal GST; dsDNA, one strand shown
T9 sequence: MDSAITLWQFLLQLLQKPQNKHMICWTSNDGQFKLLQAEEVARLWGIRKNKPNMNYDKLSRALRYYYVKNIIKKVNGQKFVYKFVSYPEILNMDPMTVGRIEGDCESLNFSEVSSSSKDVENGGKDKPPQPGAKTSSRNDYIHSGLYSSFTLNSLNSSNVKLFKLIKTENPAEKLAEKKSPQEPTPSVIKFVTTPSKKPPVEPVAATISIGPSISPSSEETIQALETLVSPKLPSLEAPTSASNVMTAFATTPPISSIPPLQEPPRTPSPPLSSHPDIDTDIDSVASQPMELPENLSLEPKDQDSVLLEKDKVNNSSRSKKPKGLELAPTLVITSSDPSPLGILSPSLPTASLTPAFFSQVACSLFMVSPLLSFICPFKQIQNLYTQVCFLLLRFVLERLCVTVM
Summary of the method: as §1

[16] = biological target: T10, ETV2 (Homo sapiens, UniProt O00321 1-342); conditions: protein: recombinant; tags: N-terminal GST; dsDNA, one strand shown
T10 sequence: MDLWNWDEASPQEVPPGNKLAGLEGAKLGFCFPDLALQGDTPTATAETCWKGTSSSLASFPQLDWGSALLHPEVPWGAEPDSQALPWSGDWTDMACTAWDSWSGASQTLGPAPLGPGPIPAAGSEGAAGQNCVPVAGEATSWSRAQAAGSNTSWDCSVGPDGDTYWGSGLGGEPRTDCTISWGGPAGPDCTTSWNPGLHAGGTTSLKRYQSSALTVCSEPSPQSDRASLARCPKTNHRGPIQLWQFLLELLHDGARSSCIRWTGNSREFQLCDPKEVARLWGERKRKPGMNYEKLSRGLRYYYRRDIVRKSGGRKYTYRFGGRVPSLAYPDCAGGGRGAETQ
Summary of the method: as §1

[17] = biological target: T11, ELF3 (Homo sapiens, UniProt P78545 1-371); conditions: protein: recombinant; tags: N-terminal GST; dsDNA, one strand shown
T11 sequence: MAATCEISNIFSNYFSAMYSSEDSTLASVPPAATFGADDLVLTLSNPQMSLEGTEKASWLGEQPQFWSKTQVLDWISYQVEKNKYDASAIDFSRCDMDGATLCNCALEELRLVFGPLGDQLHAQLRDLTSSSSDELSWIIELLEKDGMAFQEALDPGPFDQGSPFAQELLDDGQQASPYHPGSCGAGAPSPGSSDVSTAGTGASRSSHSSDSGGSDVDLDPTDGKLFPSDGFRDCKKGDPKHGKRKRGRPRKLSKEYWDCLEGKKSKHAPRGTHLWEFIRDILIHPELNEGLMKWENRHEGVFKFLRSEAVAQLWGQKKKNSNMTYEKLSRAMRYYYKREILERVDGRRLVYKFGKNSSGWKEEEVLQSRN
Summary of the method: as §1

[18] = biological target: CRX (Homo sapiens, UniProt O43186 1-299); conditions: protein: recombinant; tags: N-terminal GST; dsDNA, one strand shown
CRX, sequence (O43186 whole entry): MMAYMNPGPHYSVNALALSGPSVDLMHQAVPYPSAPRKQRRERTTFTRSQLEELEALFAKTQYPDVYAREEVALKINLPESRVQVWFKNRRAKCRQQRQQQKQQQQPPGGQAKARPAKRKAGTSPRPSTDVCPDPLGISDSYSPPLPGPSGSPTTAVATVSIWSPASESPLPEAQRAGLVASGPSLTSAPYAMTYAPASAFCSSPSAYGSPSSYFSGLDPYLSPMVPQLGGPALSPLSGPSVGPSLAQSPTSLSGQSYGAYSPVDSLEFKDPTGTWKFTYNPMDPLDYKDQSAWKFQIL
Summary of the method: as §1

[19] = biological target: ETV1 (Homo sapiens, UniProt P50549 1-477); conditions: protein: recombinant; tags: N-terminal GST; dsDNA, one strand shown
ETV1, sequence (P50549 whole entry): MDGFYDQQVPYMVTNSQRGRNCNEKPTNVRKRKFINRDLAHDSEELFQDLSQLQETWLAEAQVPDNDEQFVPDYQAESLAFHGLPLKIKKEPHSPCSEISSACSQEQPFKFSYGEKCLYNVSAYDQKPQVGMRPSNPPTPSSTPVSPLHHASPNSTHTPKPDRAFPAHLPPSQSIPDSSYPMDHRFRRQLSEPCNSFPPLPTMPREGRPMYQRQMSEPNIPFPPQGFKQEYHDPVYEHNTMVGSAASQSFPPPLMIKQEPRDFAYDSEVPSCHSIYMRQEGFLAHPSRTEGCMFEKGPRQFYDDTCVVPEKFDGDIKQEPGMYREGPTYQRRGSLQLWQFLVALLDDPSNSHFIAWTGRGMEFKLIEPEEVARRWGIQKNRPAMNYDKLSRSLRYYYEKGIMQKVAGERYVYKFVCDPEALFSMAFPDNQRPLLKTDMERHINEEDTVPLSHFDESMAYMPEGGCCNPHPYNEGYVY
Summary of the method: as §1

In the case of TTCTGG, the binding signal [1] is reported as 1.36 fold enrichment (6-mer frequency, TF over GST control), the binding signal [2] is reported as 1.16 fold enrichment (6-mer frequency, TF over GST control) and the binding signal [3] is reported as 1.32 fold enrichment (6-mer frequency, TF over GST control). For the same sequence, the binding signal [4] was 1.31 fold enrichment (6-mer frequency, TF over GST control), the binding signal [5] was 1.14 fold enrichment (6-mer frequency, TF over GST control) and the binding signal [6] was 1.2 fold enrichment (6-mer frequency, TF over GST control). The binding signal [7] was 1.24 fold enrichment (6-mer frequency, TF over GST control), the binding signal [8] was 1.18 fold enrichment (6-mer frequency, TF over GST control) and the binding signal [9] was 1.48 fold enrichment (6-mer frequency, TF over GST control). The binding signal [10] was 1.19 fold enrichment (6-mer frequency, TF over GST control), the binding signal [11] was 1.16 fold enrichment (6-mer frequency, TF over GST control) and the binding signal [12] was 4.45 fold enrichment (6-mer frequency, TF over GST control). For the same sequence, the binding signal [13] was 1.36 fold enrichment (6-mer frequency, TF over GST control), the binding signal [14] was 1.29 fold enrichment (6-mer frequency, TF over GST control) and the binding signal [15] was 1.35 fold enrichment (6-mer frequency, TF over GST control). The binding signal [16] was 1.42 fold enrichment (6-mer frequency, TF over GST control), the binding signal [17] was 1.21 fold enrichment (6-mer frequency, TF over GST control) and the binding signal [18] was 1.76 fold enrichment (6-mer frequency, TF over GST control). The binding signal [19] was 1.21 fold enrichment (6-mer frequency, TF over GST control).
